Columns and labels:
Conditions in all cases: Compound Concentration (nM):1000
RET(V804M) = test system: RET(V804M)
RET = test system: RET
RIOK1 = test system: RIOK1
RIOK2 = test system: RIOK2
RIOK3 = test system: RIOK3
RIPK1 = test system: RIPK1
RIPK2 = test system: RIPK2
RIPK4 = test system: RIPK4
RIPK5 = test system: T1, RIPK5
T1 construct: gene DSTYK

ROCK1 = test system: ROCK1
ROCK2 = test system: ROCK2
ROS1 = test system: ROS1
[1] = test system: RPS6KA4(Kin.Dom.1-N-terminal)
[2] = test system: RPS6KA4(Kin.Dom.2-C-terminal)
[3] = test system: RPS6KA5(Kin.Dom.1-N-terminal)
[4] = test system: RPS6KA5(Kin.Dom.2-C-terminal)
[5] = test system: T2, RSK1(Kin.Dom.1-N-terminal)
T2 construct: gene RPS6KA1

[6] = test system: T3, RSK1(Kin.Dom.2-C-terminal)
T3 construct: gene RPS6KA1

[7] = test system: T4, RSK2(Kin.Dom.1-N-terminal)
T4 construct: gene RPS6KA3

[8] = test system: T5, RSK2(Kin.Dom.2-C-terminal)
T5 construct: gene RPS6KA3
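Note: KINOMEscan scanMAX binding as percent activity remaining versus control; lower means stronger binding.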

Compound	Percent Control (RET(V804M))	Percent Control (RET)	Percent Control (RIOK1)	Percent Control (RIOK2)	Percent Control (RIOK3)	Percent Control (RIPK1)	Percent Control (RIPK2)	Percent Control (RIPK4)	Percent Control (RIPK5)	Percent Control (ROCK1)	Percent Control (ROCK2)	Percent Control (ROS1)	Percent Control [1]	Percent Control [2]	Percent Control [3]	Percent Control [4]	Percent Control [5]	Percent Control [6]	Percent Control [7]	Percent Control [8]
COc1ccccc1-c1cc(/C=C2\C(=O)Nc3ncc(Br)cc32)cc(Br)c1O [GW442130X]	100%	100%	100%	17%	100%	100%	100%	100%	100%	96%	82%	95%	100%	68%	76%	46%	100%	58%	100%	79%
COc1ccc2cc(-c3c(-c4ccncc4)nc(-c4ccc(S(C)(=O)=O)cc4C)n3C)ccc2c1 [SB-633825]	97%	72%	22%	92%	78%	34%	81%	61%	75%	78%	80%	69%	100%	91%	95%	51%	82%	97%	62%	70%
CN1CCN(C(=O)c2ccc(NC(=O)Nc3ccc(N(C)c4ccnc(Nc5ccc(CS(C)(=O)=O)cc5)n4)cc3)cc2)CC1.Cl [GW830263A]	0.5%	0%	2.2%	21%	0%	100%	94%	57%	5.4%	17%	1.5%	57%	82%	74%	100%	87%	100%	93%	57%	86%
C/C(Nc1ccc(S(N)(=O)=O)cc1)=C1/C(=O)Nc2ccccc21 [GW335962X]	100%	96%	82%	100%	69%	96%	83%	86%	48%	83%	69%	76%	96%	85%	100%	100%	100%	92%	52%	89%
CC(C)COC(=O)c1ccc2c(c1)/C(=C/Nc1ccc(S(N)(=O)=O)cc1)C(=O)N2 [GW416981X]	26%	100%	21%	100%	15%	100%	100%	100%	48%	36%	21%	100%	100%	67%	100%	66%	100%	100%	36%	97%
Cc1cc(O)cc(C)c1/C=C/c1cncc(C(N)=O)c1 [GW435821X]	100%	100%	99%	100%	93%	100%	21%	100%	93%	100%	100%	86%	100%	98%	100%	100%	100%	100%	100%	96%
Cl.O=C(Nc1ccc(Oc2ccc3[nH]c(NC(=O)c4ccccc4)nc3c2)cc1)Nc1cc(C(F)(F)F)ccc1F [GW709042A]	2.7%	0.6%	52%	100%	33%	62%	89%	100%	100%	95%	85%	67%	100%	77%	100%	88%	100%	100%	100%	90%
COc1cc2ncnc(Nc3ccc4c(cnn4Cc4ccccc4)c3)c2cc1OC.Cl [GW282449A]	100%	75%	97%	88%	100%	100%	27%	100%	71%	94%	100%	89%	42%	93%	84%	100%	100%	100%	100%	99%
C[C@@H](Oc1cc(-n2cnc3ccc(OC4CCN(C)CC4)cc32)sc1C(N)=O)c1ccccc1Cl [GSK579289A]	84%	99%	13%	91%	34%	89%	87%	33%	93%	87%	83%	100%	100%	3.2%	100%	38%	71%	86%	23%	98%
O=C1Nc2ccc(C(=O)c3ccco3)cc2C1=Cc1cc(Cl)c(O)c(Cl)c1 [GW406108X]	28%	96%	46%	73%	30%	100%	75%	91%	54%	77%	45%	100%	100%	49%	100%	67%	78%	16%	26%	85%
Cl.c1ccc(Cc2nc3ccc(Nc4ncnc5ccccc45)cc3[nH]2)cc1 [GR269666A]	100%	100%	100%	88%	100%	100%	67%	98%	98%	100%	98%	76%	100%	100%	100%	100%	100%	100%	100%	97%
CC1=C(C(=O)Nc2ccc3[nH]ncc3c2)C(c2ccc(Cl)c(Cl)c2)CC(=O)N1 (stereo not drawn) [GSK299115A]	89%	76%	99%	100%	86%	77%	72%	78%	99%	0%	0.1%	98%	100%	82%	100%	60%	100%	81%	75%	89%
COc1cc2ncn(-c3cc(O[C@H](C)c4ccccc4Cl)c(C(N)=O)s3)c2cc1OC [GSK237701A]	77%	54%	26%	100%	19%	61%	100%	87%	84%	69%	83%	92%	92%	68%	100%	72%	96%	87%	50%	77%
CC1=C(C(=O)Nc2ccc3[nH]ncc3c2)C(c2ccc3ccccc3c2)CC(=O)N1 (stereo not drawn) [GSK270822A]	66%	28%	74%	100%	88%	97%	90%	68%	96%		0%	81%	100%	91%	100%	64%	91%	99%	72%	75%
COc1ccc2c(-c3ccnc(Nc4cccc(OC(F)(F)F)c4)n3)cnn2n1 [GW810372X]	100%	100%	42%	29%	51%	100%	100%	77%	100%	100%	100%	96%	100%	100%	100%	87%	100%	100%	95%	90%
O=C(Nc1n[nH]c2nc(-c3ccc(O)cc3)c(Br)cc12)C1CC1 [SB-725317]	96%	100%	55%	82%	56%	100%	100%	90%	100%	100%	98%	91%	100%	1.2%	100%	43%	100%	100%	65%	97%
CN(C)CCNC(=O)Nc1ccc(N(C)c2ccnc(Nc3ccc(CS(C)(=O)=O)cc3)n2)cc1.Cl [GW830900A]	86%	60%	9.5%	90%	17%	99%	94%	60%	32%	9.4%	9.1%	61%	100%	88%	100%	100%	100%	84%	73%	82%
CN(C)c1cc2c(Nc3ccc4c(cnn4Cc4ccccc4)c3)ncnc2cn1 [GW282974X]	89%	86%	98%	100%	100%	53%	27%	74%	90%	100%	96%	100%	93%	89%	100%	92%	97%	100%	95%	100%
Nc1ncnc2occ(-c3ccc(NC(=O)Nc4cc(C(F)(F)F)ccc4F)cc3)c12 [GW770249X]	0.1%	0%	56%	100%	44%	26%	100%	100%	80%	84%	27%	56%	100%	92%	55%	100%	100%	100%	89%	98%
NS(=O)(=O)c1ccc(N/N=C2\C(=O)Nc3ccc(C(=O)NCc4ccncc4)cc32)cc1 [GW300657X]	84%	92%	62%	77%	63%	89%	100%	72%	47%	64%	56%	100%	87%	42%	100%	19%	94%	83%	79%	87%

From PMC7826789 (International Journal of Molecular Sciences, 2021)
